The values that follow come from PubChem BioAssay (NCI).

Where “and” joins values, the source holds several entries; their conditions need not be identical. Identical values can stand only once. About 83,000 compounds went through this panel and 20% of them were active in at least one assay; those are over-represented in the sample as a whole.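 The test compound was applied at a single concentration to cells in 96-well plates for 48 hours, and percent growth was recorded.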 Calls of active or inactive are those of the source. The calls were made as follows: active = growth percent below 10; inactive = the rest.

Some test systems named below: NCI-H23 lung; NCI-H226 lung; NCI-H322M lung; NCI-H460 lung; HOP-92 NSCLC; NCI-H522 lung; A549/ATCC NSCLC; 786-0 renal; COLO 205 colon; HOP-62 NSCLC.
Common to all, as to experiment: NCI-60 one-dose screen, 48 h (100 = growth as untreated, 0 = no growth, -100 = all killed)
Holding throughout (conditions): 10 µM unless noted

Turning to `CCCCCCCCCCCCCCCCCC1OCC(COC(=O)O[C@@H](C(=O)O[C@H]2C[C@@]3(O)[C@@H](OC(=O)c4ccccc4)[C@@H]4[C@]5(OC(C)=O)CO[C@@H]5C[C@H](O)[C@@]4(C)C(=O)[C@H](OC(C)=O)C(=C2C)C3(C)C)[C@@H](NC(=O)c2ccccc2)c2ccccc2)O1` (some centres not stated), the growth was 40.3% (inactive) in the assay on NCI-H23 lung; 53.4% (inactive) in the assay on NCI-H226 lung; 58.8% (inactive) in the assay with NCI-H322M lung; 18.2% (inactive) with NCI-H460 lung; 94.8% (inactive) with HOP-92 NSCLC; 48.6% (inactive) in the assay with NCI-H522 lung. For the same compound, the growth in the assay with A549/ATCC NSCLC is 53.2% (inactive); in the assay with 786-0 renal it was 80.9% (inactive); in the assay with COLO 205 colon, 24.7% (inactive).

For the compound `c1ccc2c(c1)O[As](O[As]1Oc3ccccc3O1)O2`, the growth in the assay on NCI-H23 lung was 43.8% (inactive); in the assay with NCI-H226 lung, 65.2% (inactive); in the assay with NCI-H322M lung, 58.5% (inactive); in the assay on HOP-62 NSCLC, 50.6% (inactive); in the assay with NCI-H460 lung, 54.8% (inactive); in the assay on HOP-92 NSCLC, -12.2% (active). The growth with 786-0 renal was 25.3% (inactive); in the assay on COLO 205 colon it was 50.3% (inactive).

For the compound `CN(C)C(=S)SSC(=S)N(C)C`, the growth was 98.9% (inactive) and 138% (inactive) with NCI-H23 lung; 99.3% (inactive) and 110% (inactive) with NCI-H226 lung; 75.3% (inactive) and 94.9% (inactive) in the assay on NCI-H322M lung; 111% (inactive) and 112% (inactive) with HOP-62 NSCLC; -20.9% (active) and 92.9% (inactive) in the assay with NCI-H460 lung; 102% (inactive) in the assay on HOP-92 NSCLC. In addition, the growth in the assay with A549/ATCC NSCLC was 80% (inactive) and 71.6% (inactive); in the assay on 786-0 renal, 107% (inactive) and 101% (inactive); with COLO 205 colon, 63.1% (inactive) and 70.6% (inactive).

On to `O=CC1(c2ccccc2)CCN(Cc2ccccc2)CC1`, for which the growth is 101% (inactive) in the assay on NCI-H23 lung; 98.2% (inactive) in the assay with NCI-H226 lung; 105% (inactive) in the assay on NCI-H322M lung; 110% (inactive) in the assay on NCI-H460 lung; 97.3% (inactive) in the assay with HOP-92 NSCLC; 105% (inactive) with NCI-H522 lung. Also, the growth in the assay on A549/ATCC NSCLC was 95.4% (inactive); in the assay with 786-0 renal, 108% (inactive); in the assay with COLO 205 colon it was 109% (inactive).

Take `[N-]=[N+]=CC(=O)CCC(=O)C=[N+]=[N-]`: the growth is 105% (inactive) in the assay on NCI-H23 lung; 100% (inactive) with NCI-H226 lung; 95.8% (inactive) with NCI-H322M lung; 112% (inactive) in the assay on NCI-H460 lung; 90.6% (inactive) in the assay with HOP-92 NSCLC; 110% (inactive) with NCI-H522 lung. Further, the results for the growth in the assay on A549/ATCC NSCLC, in the assay with 786-0 renal and in the assay on COLO 205 colon were 113% (inactive), 99.3% (inactive) and 117% (inactive), respectively.

In the case of `O=[N+]([O-])c1ccc(OCc2ccc(S(=O)(=O)F)c(Cl)c2)c(Cl)c1`, the growth with NCI-H23 lung is 99.2% (inactive); in the assay with NCI-H226 lung, 93.4% (inactive); in the assay with NCI-H322M lung, 116% (inactive); in the assay on NCI-H460 lung, 115% (inactive); in the assay with HOP-92 NSCLC, 77.5% (inactive); in the assay on NCI-H522 lung, 89.1% (inactive). For the same compound, the growth in the assay with A549/ATCC NSCLC is 110% (inactive); with 786-0 renal, 79.9% (inactive).

As for `CN1CCc2cc3c(cc2C1O)OCO3` (configuration not stated), the growth was 109% (inactive) with NCI-H23 lung; 36% (inactive) and 105% (inactive) in the assay with NCI-H226 lung; 127% (inactive) and 98.7% (inactive) in the assay with NCI-H322M lung; 103% (inactive) and 99.1% (inactive) with HOP-62 NSCLC; -48.6% (active) and 107% (inactive) in the assay with NCI-H460 lung; -63.4% (active) and 109% (inactive) with NCI-H522 lung. For the same compound, the growth with A549/ATCC NSCLC was 96.2% (inactive) and 106% (inactive); in the assay with 786-0 renal, 100% (inactive) and 91.9% (inactive); in the assay with COLO 205 colon, 92.9% (inactive) and 111% (inactive).

On to `O=[N+]([O-])c1cc(Br)c(O)c(Br)c1`, for which the growth in the assay on NCI-H23 lung was 101% (inactive); with NCI-H226 lung, 93.5% (inactive); with NCI-H322M lung, 105% (inactive); with NCI-H460 lung, 107% (inactive); with HOP-92 NSCLC, 95.8% (inactive); in the assay with NCI-H522 lung, 92.7% (inactive). Besides, the growth is 98.9% (inactive) with A549/ATCC NSCLC and 102% (inactive) in the assay on 786-0 renal.

For `Cc1cc(N(CCCl)CCCl)ccc1C=Nc1ccc(-c2csc(-c3ccccc3)n2)cc1`, the growth in the assay with NCI-H23 lung was 66.6% (inactive); with NCI-H226 lung it was 58.5% (inactive); in the assay with NCI-H322M lung, 117% (inactive); in the assay with HOP-62 NSCLC it was 79.3% (inactive); in the assay on NCI-H460 lung, 33.1% (inactive); in the assay on HOP-92 NSCLC it was 59.4% (inactive). Moreover, the growth in the assay with A549/ATCC NSCLC was 67.2% (inactive); in the assay with 786-0 renal, 59.2% (inactive); with COLO 205 colon, 88.9% (inactive).

Regarding `CCCCCCCCCCCCCCCC[N+](C)(C)C`, the growth in the assay on NCI-H23 lung is -83.6% (active) and 20.7% (inactive); in the assay with NCI-H226 lung, -54.8% (active) and 46.7% (inactive); in the assay with NCI-H322M lung it was -70% (active) and 60.7% (inactive); in the assay with NCI-H460 lung, -84% (active) and 0.102% (active); in the assay with HOP-92 NSCLC it was -45.3% (active) and -18.4% (active); with NCI-H522 lung it was -57.9% (active) and -39.7% (active). Besides, the growth with A549/ATCC NSCLC was 29.4% (inactive); in the assay with 786-0 renal, -83.5% (active) and 4.56% (active); in the assay with COLO 205 colon, -74% (active) and -89.8% (active).

For `C=CCOC(=O)C(Br)CC` (configuration not stated), the growth in the assay with NCI-H23 lung is 99% (inactive); in the assay on NCI-H226 lung, 101% (inactive); with NCI-H322M lung it was 108% (inactive); in the assay on HOP-62 NSCLC, 108% (inactive); in the assay on NCI-H460 lung it was 104% (inactive); in the assay with NCI-H522 lung it was 99.2% (inactive). Besides, the growth in the assay on A549/ATCC NSCLC is 107% (inactive); in the assay on 786-0 renal it was 106% (inactive); with COLO 205 colon, 103% (inactive).

Take `O=[N+]([O-])c1cc(Cl)c(Cl)cc1Cl`: the growth in the assay on NCI-H23 lung was 105% (inactive) and 107% (inactive); in the assay on NCI-H226 lung, 114% (inactive) and 108% (inactive); in the assay on NCI-H322M lung, 116% (inactive) and 123% (inactive); in the assay with NCI-H460 lung it was 110% (inactive) and 108% (inactive); with HOP-92 NSCLC it was 110% (inactive); with NCI-H522 lung it was 134% (inactive) and 110% (inactive). Moreover, the growth in the assay with A549/ATCC NSCLC was 88.7% (inactive) and 111% (inactive); in the assay with 786-0 renal, 111% (inactive) and 112% (inactive).

Regarding `Cc1nc2ccccc2c(=O)n1-c1ccccc1F`, the growth is 100% (inactive) in the assay with NCI-H23 lung; 96.6% (inactive) with NCI-H226 lung; 111% (inactive) with NCI-H322M lung; 81.6% (inactive) in the assay with HOP-62 NSCLC; 105% (inactive) in the assay with NCI-H460 lung; 87.5% (inactive) with HOP-92 NSCLC. The results for the growth with A549/ATCC NSCLC, with 786-0 renal and in the assay on COLO 205 colon were 76.2% (inactive), 103% (inactive) and 98.3% (inactive), respectively.

For the compound `Nc1ccc(P(=O)(O)O)cc1`, the growth is 101% (inactive) and 96.7% (inactive) in the assay with NCI-H23 lung; 102% (inactive) and 100% (inactive) with NCI-H226 lung; 104% (inactive) and 99.3% (inactive) in the assay with NCI-H322M lung; 113% (inactive) and 103% (inactive) in the assay on NCI-H460 lung; 95.3% (inactive) and 90.3% (inactive) with HOP-92 NSCLC; 111% (inactive) and 88.8% (inactive) with NCI-H522 lung. Besides, the growth in the assay on A549/ATCC NSCLC was 102% (inactive) and 94.4% (inactive); in the assay on 786-0 renal, 113% (inactive) and 91.2% (inactive); with COLO 205 colon, 111% (inactive) and 105% (inactive).
